Screen size: about 310,000 compounds; about 14,000 (4.5%) showed an effect of 50% or more. The effect is printed as a negative number. The full list was thinned out, with strong results kept by preference.
target: human ether-à-go-go-related gene (hERG) potassium channel (human, UniProt Q12809); assay: primary screen, population patch clamp on CHO cells stably expressing hERG; higher = less effect of the substance
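Note: peak tail current of the secondary pulse compared with the same well before compound.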

Sequence of human ether-à-go-go-related gene (hERG) potassium channel (Q12809 whole entry, looked up): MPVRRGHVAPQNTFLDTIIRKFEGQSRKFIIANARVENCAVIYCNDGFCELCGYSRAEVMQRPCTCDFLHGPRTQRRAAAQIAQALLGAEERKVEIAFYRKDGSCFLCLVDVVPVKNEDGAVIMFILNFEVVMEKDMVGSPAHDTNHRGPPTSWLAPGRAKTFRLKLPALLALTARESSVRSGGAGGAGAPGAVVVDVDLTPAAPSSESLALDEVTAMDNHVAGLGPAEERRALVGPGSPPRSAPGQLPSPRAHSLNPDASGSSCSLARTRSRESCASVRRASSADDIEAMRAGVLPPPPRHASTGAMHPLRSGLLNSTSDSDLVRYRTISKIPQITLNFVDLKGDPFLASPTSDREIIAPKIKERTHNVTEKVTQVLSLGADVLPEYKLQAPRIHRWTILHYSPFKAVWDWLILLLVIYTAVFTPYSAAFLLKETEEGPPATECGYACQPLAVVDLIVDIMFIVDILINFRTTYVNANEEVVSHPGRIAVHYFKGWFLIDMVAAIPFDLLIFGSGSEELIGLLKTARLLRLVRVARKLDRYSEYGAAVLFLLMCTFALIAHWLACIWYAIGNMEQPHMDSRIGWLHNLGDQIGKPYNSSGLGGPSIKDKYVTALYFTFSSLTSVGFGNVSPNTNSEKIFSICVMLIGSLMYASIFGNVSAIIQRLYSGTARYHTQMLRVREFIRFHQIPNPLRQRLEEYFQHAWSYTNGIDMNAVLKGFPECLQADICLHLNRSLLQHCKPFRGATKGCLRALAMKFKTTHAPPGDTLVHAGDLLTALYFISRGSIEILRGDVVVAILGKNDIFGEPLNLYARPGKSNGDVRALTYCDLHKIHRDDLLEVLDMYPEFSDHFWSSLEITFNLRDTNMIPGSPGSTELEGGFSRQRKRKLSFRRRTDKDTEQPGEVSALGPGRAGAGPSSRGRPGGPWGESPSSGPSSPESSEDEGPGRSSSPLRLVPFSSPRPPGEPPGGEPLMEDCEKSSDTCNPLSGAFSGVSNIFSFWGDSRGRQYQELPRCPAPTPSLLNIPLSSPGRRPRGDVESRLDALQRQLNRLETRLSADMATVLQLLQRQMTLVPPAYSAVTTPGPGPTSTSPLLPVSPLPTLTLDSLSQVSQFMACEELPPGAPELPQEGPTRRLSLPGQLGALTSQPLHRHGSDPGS

Row | SMILES | hERG current change (%, negative = inhibition) at 10uM
1 | O=C(N=C1SC2CS(=O)(=O)CC2N1c1ccc(F)cc1F)C1CC1 (stereo not drawn) | 2.47%
2 | CSc1ccc(CN2CCC(n3nccc3NC(=O)c3ccccc3C)CC2)cc1 | -75%
3 | Cn1cccc1C(=O)c1cccc([N+](=O)[O-])c1 | -52.9%
4 | COc1ccccc1N1CCN(Cc2ccccc2Cl)CC1 | -23.5%
5 | CC(=O)c1ccc(NC(=S)N(Cc2ccccc2)C(C)C2CC2)cc1 (stereo not drawn) | 5.51%
6 | COc1cccc(CNC(=O)c2nnn(CC(=O)Nc3ccc(C)c(C)c3)c2N)c1 | 1.8%
7 | Cc1cc(C(=O)NC(C)CCc2ccccc2)ccc1[N+](=O)[O-] (stereo not drawn) | -29.5%
8 | CCN1CCN(S(=O)(=O)c2ccc(Cl)c(C(=O)Nc3ccccc3N3CCCCC3)c2)CC1 | 12.8%
9 | O=C(COc1coc(CN2CCN(c3ccccc3)CC2)cc1=O)Nc1ccccc1F | -3.41%
10 | Cc1ccccc1CCN1CCCC(CN(C)C(=O)c2ccc3ncccc3c2)C1 (stereo not drawn) | -30.3%
11 | CCN(CC)Cc1c(O)ccc2c(=O)c(-c3ccccc3)coc12.Cl | -1.91%
12 | COc1ccc(CNC(=O)CN(Cc2ccco2)C(=O)CNS(=O)(=O)c2ccccc2)cc1 | -38.7%
13 | CC1CN(C(c2cccs2)c2sc3ncnn3c2O)CC(C)O1 (stereo not drawn) | 19.5%
14 | O=C(c1ccc(CSCc2ccccc2F)o1)N1CCN(c2ccc(N3CCOCC3)nn2)CC1 | -66.7%
15 | O=C(CN1CCN(S(=O)(=O)c2ccc(F)cc2)CC1)Nc1cc(C(F)(F)F)ccc1Cl | -4.15%
16 | O=C1CC[C@H](O)CCN1[C@H](CSc1ccccc1)Cc1ccccc1 | -21.7%
17 | COc1ccc(N2CCN(C(=O)c3ccc(S(=O)(=O)NCc4ccco4)cc3)CC2)cc1 | -54.7%
18 | CCCCCNc1nc(NCCCO)c(C#N)c2c1CN(C)CC2 | -75.2%
19 | CC(C)c1nnc(NC(=O)CCC(=O)NCc2ccccc2Cl)s1 | 11.2%
20 | Cl.N=c1n(CCN2CCCC2)c2ccccc2n1CC(O)c1ccc(Cl)c(Cl)c1 (stereo not drawn) | -91.4%
21 | FC(F)(F)c1nnc2ccc(NCc3ccccc3)nn12 | 8.9%
22 | N#C/C(=C/c1ccccc1[N+](=O)[O-])c1nc(C2CC2)cs1 | -12.3%

Row | SMILES | hERG current change (%, negative = inhibition) at 10uM
23 | N#Cc1ccc(COc2ccc(CCO)cc2-n2nc3ccccc3n2)cc1 | -66.6%
24 | Cc1ccc(-n2nc3c(N4CCC(C(=O)N5CCC(C(N)=O)CC5)CC4)nnc(C)c3c2C)cc1 | 12%
25 | CC(C)CN(C(=O)COC(=O)c1ccc(-c2ccccc2)cc1)C1CCS(=O)(=O)C1 (stereo not drawn) | 17.5%
26 | COC(=O)COc1ccc(C(c2c(C)[nH][nH]c2=O)c2c(C)[nH][nH]c2=O)cc1 | 15.1%
27 | C=CCOC(=O)C(=O)/C=C/c1c(C)n(C)n(-c2ccccc2)c1=O | 27.2%
28 | Cc1cc(C)cc(NC(=O)C(NCCN2CCOCC2)c2ccccc2)c1.O=C(O)C(=O)O (stereo not drawn) | -7.91%
29 | COc1ccc(NC(=O)c2ccc(-n3cncn3)c([N+](=O)[O-])c2)cc1OC | -2.52%
30 | CC(=O)c1ccc(N2CCN(C(=O)/C=C/c3cccs3)CC2)cc1 | -25%
31 | O=[N+]([O-])c1ccccc1/C=N/NC1=NCCN1 | 7.6%
32 | CCO[C@@H]1OC(C(=O)N2CCN(Cc3ccccc3)CC2)=C[C@H](c2cn(C(C)=O)c3ccccc23)[C@H]1CCCO | -37.9%
33 | CCCN(C(=O)CSCc1ccccc1C)c1c(N)n(Cc2ccccc2)c(=O)[nH]c1=O | -4.64%
34 | CCc1ccc(-c2cc(C(=O)NCc3ccco3)c3ccccc3n2)s1 | -9.4%
35 | COc1cc(C(=O)NCC(c2cccnc2)N2CCN(C)CC2)cc(OC)c1OC (stereo not drawn) | 12.9%
36 | CCOC(=O)C1CCN(Cc2cccc(Oc3ccc(Cl)cc3)c2)CC1 | 3.3%
37 | CCN(CC)S(=O)(=O)c1ccc(N2CCOCC2)c(NC(=O)c2cccc3ccccc23)c1 | 7.99%
38 | CN1CCN(C(=O)c2ccccc2Nc2ccc(SC(F)F)cc2)CC1.Cl | -26%
39 | CC(C)NC(=O)CN1CCN(Cc2nc(-c3cccs3)no2)CC1 | 19.9%
40 | CC1(C)Cc2c(sc(NC(=O)c3ccc(S(=O)(=O)N4CCCC4)cc3)c2C#N)C(C)(C)N1 | -8.79%
41 | O=S(=O)(c1ccccc1)N1CCN(Cc2cccc(Cl)c2)CC1 | -18.1%
42 | Br.CCCCCCCCCn1c2c(c(=N)c3c1CCC3)CCC2 | -74.1%
43 | Cc1oc(-c2ccccc2F)nc1CS(=O)(=O)CC(=O)N1CCc2ccccc21 | 12.4%
44 | COc1cc2c(cc1NC(=O)CN1C(=O)NC3(CCc4ccccc43)C1=O)oc1ccccc12 (stereo not drawn) | 7.1%

Row | SMILES | hERG current change (%, negative = inhibition) at 10uM
45 | O=C(c1cccc(Cl)c1)N1CCN(Cc2ccccc2)CC1 | -8.35%
46 | COc1ccc(-n2c(O)c(/C=N/n3cnnc3)c3ccccc3c2=O)cc1 | -1.22%
47 | COc1ccnc(CN(C)C(=O)C2CCC(=O)N(Cc3cccc(C(F)(F)F)c3)C2)c1 (stereo not drawn) | -18.6%
48 | CC(=O)Nc1ccc(NC(=O)C(C)OC(=O)c2cccc(S(=O)(=O)N3CCCC3)c2)cc1 (stereo not drawn) | 10.4%
49 | COC(=O)c1c(C(=O)OC)c(-c2ccc(C)cc2)n2c1CS(=O)C2 (stereo not drawn) | -53.8%
50 | CCOC(=O)C1Sc2[nH]c(=O)sc2C(c2ccc(Cl)cc2)C1C(=O)OCC (stereo not drawn) | -1.1%
51 | COc1ccc(C)cc1S(=O)(=O)N1CCN(S(=O)(=O)c2cc(C(=O)O)ccc2C)CC1 | 3.86%
52 | CCN1CCC[C@H]1CNC(=O)c1c(OC)ccc(Br)c1OC.Cl | -12.2%
53 | CN(Cc1ccccc1)C(=O)CSc1nnc(-c2ccco2)n1-c1ccccc1 | -80.2%
54 | CCN1CCCC1CNC(=O)C(=O)NC(C)c1ccccc1 (stereo not drawn) | 13%
55 | CC(C(=O)NC1CCCC1)N(C(=O)CS(=O)CC(=O)Nc1ccc(F)cc1)c1ccc2c(c1)OCCO2 (stereo not drawn) | -3.58%
56 | CCCN(C(=O)c1cn(-c2ccccc2)nc1-c1ccc(OC)cc1)C1CCS(=O)(=O)C1 (stereo not drawn) | -22.8%
57 | CCNC(=O)CC1C(=O)N(c2ccc(C)cc2)C(=O)N1CCC(C)C (stereo not drawn) | -2.19%
58 | COc1cc(NC(=O)CSCc2ccc(Cl)cc2)c(C(=O)O)cc1OC | 13.6%
59 | COc1ccc2cc(C(C)=O)c(=O)oc2c1 | -11.4%
60 | CCCCOC(=O)c1ccc(NC(=O)C(=O)NCCN(C)C)cc1 | -28.9%
61 | CC(=O)c1cccc(NC(=O)c2ccc3ccccc3c2)c1 | 6.07%
62 | O=C(c1nn(Cc2ccccc2)c(=O)c2ccccc12)N1CCc2ccccc2C1 | -29%
63 | COc1cccc(CN2CCN(CCCc3ccccc3)C(CCO)C2)c1O (stereo not drawn) | -72.4%
64 | Cc1ccccc1C(=O)NCCN1CCOCC1.Cl | 6.78%
65 | CCCCC(=O)Nc1cc(OCC)c(NC(=O)c2ccccc2[N+](=O)[O-])cc1OCC | -4.27%
66 | CCOC(=O)C1(CC2CCCCO2)CCN(Cc2nc(-c3cccs3)oc2C)CC1 (stereo not drawn) | -67.6%

Row | SMILES | hERG current change (%, negative = inhibition) at 10uM
67 | Cc1sc2nc(CSc3ncn[nH]3)[nH]c(=O)c2c1C | 33.7%
68 | CCCNC(=O)CSc1nc2ccccc2c(=O)n1CCC | 3.3%
69 | CCCCCNC(=O)C1c2ccccc2Oc2ccccc21 | 2.44%
70 | CN1CCN(NS(=O)(=O)c2ccc(Cl)cc2)CC1 | 19.4%
71 | S=C(NC1CC1)SCc1ccco1 | -11.5%
72 | CCCN1C2CCCC1CC(NC(=O)c1cccc(OC)c1)C2 (stereo not drawn) | -16.4%
73 | COc1ccc(CCNC(=O)C2CCN(S(=O)(=O)c3ccc(-n4cnnn4)cc3)CC2)cc1OC | -13%
74 | CC(C)CC(=O)Nc1ccc(Cc2ccncc2)cc1 | 10.1%
75 | Cc1ccc2[nH]c(=O)c(CN(CCCN3CCOCC3)Cc3nnnn3C3CCCC3)cc2c1 | -54.5%
76 | C/C(Cn1cnc([N+](=O)[O-])n1)=N\NC(=O)c1cccc(F)c1 | 6.43%
77 | Cc1c(N=Cc2c(O)n(CCc3ccccc3)c(=O)[nH]c2=O)c(=O)n(-c2ccccc2)n1C | -39.3%
78 | COc1ccc(NC(=O)CN2CCN(c3ccccc3F)CC2)cc1 | -18.1%
79 | C=CCNc1oc(-c2ccco2)nc1S(=O)(=O)c1ccccc1 | -4.58%
80 | Cc1ccccc1NC(=O)CN1CCN(Cc2ccccc2)CC1 | -36.1%
81 | O=C(O)C1CCN(C(=O)Cc2ccccc2)CC1 | 6.27%
82 | CCn1c(SCc2ccc(C#N)cc2)nnc1-c1cccc(Cl)c1 | -73.6%
83 | O=C(COc1ccccc1Cl)NC(=O)NC1CCCCC1 | 5.11%
84 | Cc1ccc(CSC2=NCCN2C(=O)c2ccc([N+](=O)[O-])cc2)cc1 | -42.9%
85 | COCCn1c(SCC(=O)NCc2ccc3c(c2)OCO3)nc2ccccc2c1=O | -42.4%
86 | CC(=O)Nc1cccc(NC(=O)c2cc([N+](=O)[O-])ccc2N2CCCCC2)c1 | -69.3%
87 | O=C(CSc1nc(-c2ccc(F)cc2)cs1)N1CCc2ccccc21 | -1.23%

— paper PMC4336329 (PLoS ONE, 2015)
